Experiment [1] is described as follows: CEETOX_H295R_PROG: CeeTox H295R High-throughput Steroidogenesis Assay for Progesterone (PROG) (AID 2283442).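 As to AC50: human H295R adrenal cells primed with 10 µM forskolin before dosing.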 Particulars: actives raise or lower the signal. The method, boiled down:
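Progesterone secreted by human H295R cells was measured by LC-MS/MS following 48 h chemical exposure at 0.1% DMSO, preceded by 48 h forskolin (10 uM) stimulation. Same-well MTT viability; cytotoxic concentrations diluted 10- or 100-fold and retested.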

Read-out in experiment [2]: Tumor necrosis factor receptor superfamily member 6 (Homo sapiens) (UniProt P25445)
The experiment can be described thus: LTEA_HepaRG_FAS: Life Technologies and Expression Analysis (LTEA) Assay for Fas cell surface death receptor (FAS) using HepaRG (AID 2283447). Particulars: mRNA level, 48 h; actives raise or lower the signal. The method, boiled down: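 Differentiated HepaRG cells in serum-free induction medium were exposed 48 h to 8 half-log concentrations up to 100 uM in 0.5% DMSO, in duplicate. FAS mRNA was measured by qRT-PCR normalised to ACTB, GAPDH and POLR2A; bidirectional fit versus DMSO.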

Read-out in experiment [3]: Fatty acid synthase (Homo sapiens) (UniProt P49327)
Description: LTEA_HepaRG_FASN: Life Technologies and Expression Analysis (LTEA) Assay for Fatty Acid Synthase (FASN) using HepaRG (AID 2283448).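 As to AC50: differentiated human HepaRG liver cells in serum-free induction medium.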 Particulars: mRNA level, 48 h; actives raise or lower the signal. The method, boiled down: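 Cells were plated, cultured 48 h, switched to serum-free induction medium, then dosed in duplicate (max 100 uM, half-log dilutions, 0.5% DMSO) for 48 h. RNA was then isolated and FASN quantified by qRT-PCR.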

Read-out in experiment [4]: Cyclin Dependent Kinase Inhibitor 1A (CDKN1A), CDKN1A (gene 1026)
Description: LTEA_HepaRG_CDKN1A: Life Technologies and Expression Analysis (LTEA) Assay for Cyclin Dependent Kinase Inhibitor 1A (CDKN1A) using HepaRG (AID 2283450). Particulars: mRNA level, 48 h; actives raise or lower the signal. The method, boiled down: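 Expression quantified by Fluidigm qRT-PCR with ACTB, GAPDH and POLR2A normalization, fitted bidirectionally against 0.5% DMSO. Cells: HepaRG, plated 48 h then treated 48 h in serum-free induction medium, top concentration 100 uM with half-log dilutions.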

Read-out in experiment [5]: catalase (CAT), CAT (gene 847)
The experiment can be described thus: LTEA_HepaRG_CAT: Life Technologies and Expression Analysis (LTEA) Assay for catalase (CAT) using HepaRG (AID 2283452).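 As to AC50: TaqMan qRT-PCR signal normalized to ACTB GAPDH and POLR2A housekeeping genes.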 Particulars: mRNA level, 48 h; actives raise or lower the signal. The method, boiled down:
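HepaRG cells in serum-free induction medium, 0.5% DMSO vehicle, exposed 48 h in duplicate over 8 half-log concentrations from 100 uM. CAT mRNA measured by qRT-PCR, normalized to ACTB, GAPDH, POLR2A; bidirectional fit versus DMSO.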

Read-out in experiment [6]: flavin-containing dimethylaniline monooxygenases 3 (FMO3), FMO3 (gene 2328)
The experiment can be described thus: LTEA_HepaRG_FMO3: Life Technologies and Expression Analysis (LTEA) Assay for flavin-containing dimethylaniline monooxygenases 3 (FMO3) using HepaRG (AID 2283453).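 As to AC50: differentiated human HepaRG liver cells in serum-free induction medium; FMO3 transcript by TaqMan qRT-PCR normalized to ACTB GAPDH and POLR2A.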 Particulars: mRNA level, 48 h; actives raise or lower the signal. The method, boiled down:
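FMO3 transcript quantified by TaqMan qRT-PCR against three housekeeping genes after 48 h chemical exposure of HepaRG cells. Eight-point half-log series, top 100 uM, 0.5% DMSO vehicle; phenobarbital 1mM induction control; up- or down-regulation fitted.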

Read-out in experiment [7]: Cytochrome P450 (CYP1A1), CYP1A1 (gene 1543)
Description: LTEA_HepaRG_CYP1A1: Life Technologies and Expression Analysis (LTEA) Assay for Cytochrome P450 (CYP1A1) using HepaRG (AID 2283454). The following applies: mRNA level, 48 h; actives raise or lower the signal. The method, boiled down: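 CYP1A1 transcript levels measured by Fluidigm qRT-PCR against three housekeeping genes, 48 h after chemical dosing of human HepaRG cells (highest concentration 100 uM, half-log steps, 0.5% DMSO vehicle). Gain or loss of signal fitted relative to DMSO.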

Read-out in experiment [8]: CFLAR gene, CFLAR (gene 8837)
The experiment can be described thus: LTEA_HepaRG_CFLAR: Life Technologies and Expression Analysis (LTEA) Assay for CFLAR gene using HepaRG (AID 2283455). The following applies: mRNA level, 48 h; actives raise or lower the signal. The method, boiled down: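 qRT-PCR read-out (Fluidigm/TaqMan) of CFLAR mRNA, normalized to three housekeeping genes, in differentiated human HepaRG cells after 48 h chemical exposure; 8-point half-log series from 100 uM in 0.5% DMSO; bidirectional curve fitting versus DMSO.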

Read-out in experiment [9]: Cyclin D2 (CCND2), CCND2 (gene 894)
The experiment can be described thus: LTEA_HepaRG_CCND2: Life Technologies and Expression Analysis (LTEA) Assay for Cyclin D2 (CCND2) using HepaRG (AID 2283449).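 Also: CCND2 transcript measured by TaqMan qRT-PCR and normalised to three housekeeping genes.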 Particulars: mRNA level, 48 h; actives raise or lower the signal. In a few lines: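 HepaRG, 48 h dosing, 8-pt half-log curve from 100 uM, 0.5% DMSO; duplicate wells. Readout: CCND2 transcript by microfluidic qRT-PCR, housekeeping-normalised; bidirectional fit vs DMSO baseline.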

Read-out in experiment [10]: Cyclin D1 (CCND1), CCND1 (gene 595)
The experiment can be described thus: LTEA_HepaRG_CCND1: Life Technologies and Expression Analysis (LTEA) Assay for Cyclin D1 (CCND1) using HepaRG (AID 2283451).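 As to AC50: differentiated human HepaRG liver cells in serum-free induction medium; TaqMan qRT-PCR transcript level normalised to ACTB GAPDH and POLR2A housekeeping genes.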 Particulars: mRNA level, 48 h; actives raise or lower the signal. In a few lines: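 Expression of CCND1 was quantified by qRT-PCR on Fluidigm arrays using ACTB, GAPDH and POLR2A as reference genes. HepaRG cultures, plated 48 h beforehand, were dosed for 48 h at up to 100 uM (half-log, 8 points) in 0.5% DMSO.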

SMILES strings stand for the structures. Active and inactive are the calls of the source. The calls were made as follows: active = hit-call score of the fitted dose curve at least 0.9, where 1 is the maximum; inactive = score below 0.9.

Chain of Fatty acid synthase (Homo sapiens) (P49327 whole entry, looked up): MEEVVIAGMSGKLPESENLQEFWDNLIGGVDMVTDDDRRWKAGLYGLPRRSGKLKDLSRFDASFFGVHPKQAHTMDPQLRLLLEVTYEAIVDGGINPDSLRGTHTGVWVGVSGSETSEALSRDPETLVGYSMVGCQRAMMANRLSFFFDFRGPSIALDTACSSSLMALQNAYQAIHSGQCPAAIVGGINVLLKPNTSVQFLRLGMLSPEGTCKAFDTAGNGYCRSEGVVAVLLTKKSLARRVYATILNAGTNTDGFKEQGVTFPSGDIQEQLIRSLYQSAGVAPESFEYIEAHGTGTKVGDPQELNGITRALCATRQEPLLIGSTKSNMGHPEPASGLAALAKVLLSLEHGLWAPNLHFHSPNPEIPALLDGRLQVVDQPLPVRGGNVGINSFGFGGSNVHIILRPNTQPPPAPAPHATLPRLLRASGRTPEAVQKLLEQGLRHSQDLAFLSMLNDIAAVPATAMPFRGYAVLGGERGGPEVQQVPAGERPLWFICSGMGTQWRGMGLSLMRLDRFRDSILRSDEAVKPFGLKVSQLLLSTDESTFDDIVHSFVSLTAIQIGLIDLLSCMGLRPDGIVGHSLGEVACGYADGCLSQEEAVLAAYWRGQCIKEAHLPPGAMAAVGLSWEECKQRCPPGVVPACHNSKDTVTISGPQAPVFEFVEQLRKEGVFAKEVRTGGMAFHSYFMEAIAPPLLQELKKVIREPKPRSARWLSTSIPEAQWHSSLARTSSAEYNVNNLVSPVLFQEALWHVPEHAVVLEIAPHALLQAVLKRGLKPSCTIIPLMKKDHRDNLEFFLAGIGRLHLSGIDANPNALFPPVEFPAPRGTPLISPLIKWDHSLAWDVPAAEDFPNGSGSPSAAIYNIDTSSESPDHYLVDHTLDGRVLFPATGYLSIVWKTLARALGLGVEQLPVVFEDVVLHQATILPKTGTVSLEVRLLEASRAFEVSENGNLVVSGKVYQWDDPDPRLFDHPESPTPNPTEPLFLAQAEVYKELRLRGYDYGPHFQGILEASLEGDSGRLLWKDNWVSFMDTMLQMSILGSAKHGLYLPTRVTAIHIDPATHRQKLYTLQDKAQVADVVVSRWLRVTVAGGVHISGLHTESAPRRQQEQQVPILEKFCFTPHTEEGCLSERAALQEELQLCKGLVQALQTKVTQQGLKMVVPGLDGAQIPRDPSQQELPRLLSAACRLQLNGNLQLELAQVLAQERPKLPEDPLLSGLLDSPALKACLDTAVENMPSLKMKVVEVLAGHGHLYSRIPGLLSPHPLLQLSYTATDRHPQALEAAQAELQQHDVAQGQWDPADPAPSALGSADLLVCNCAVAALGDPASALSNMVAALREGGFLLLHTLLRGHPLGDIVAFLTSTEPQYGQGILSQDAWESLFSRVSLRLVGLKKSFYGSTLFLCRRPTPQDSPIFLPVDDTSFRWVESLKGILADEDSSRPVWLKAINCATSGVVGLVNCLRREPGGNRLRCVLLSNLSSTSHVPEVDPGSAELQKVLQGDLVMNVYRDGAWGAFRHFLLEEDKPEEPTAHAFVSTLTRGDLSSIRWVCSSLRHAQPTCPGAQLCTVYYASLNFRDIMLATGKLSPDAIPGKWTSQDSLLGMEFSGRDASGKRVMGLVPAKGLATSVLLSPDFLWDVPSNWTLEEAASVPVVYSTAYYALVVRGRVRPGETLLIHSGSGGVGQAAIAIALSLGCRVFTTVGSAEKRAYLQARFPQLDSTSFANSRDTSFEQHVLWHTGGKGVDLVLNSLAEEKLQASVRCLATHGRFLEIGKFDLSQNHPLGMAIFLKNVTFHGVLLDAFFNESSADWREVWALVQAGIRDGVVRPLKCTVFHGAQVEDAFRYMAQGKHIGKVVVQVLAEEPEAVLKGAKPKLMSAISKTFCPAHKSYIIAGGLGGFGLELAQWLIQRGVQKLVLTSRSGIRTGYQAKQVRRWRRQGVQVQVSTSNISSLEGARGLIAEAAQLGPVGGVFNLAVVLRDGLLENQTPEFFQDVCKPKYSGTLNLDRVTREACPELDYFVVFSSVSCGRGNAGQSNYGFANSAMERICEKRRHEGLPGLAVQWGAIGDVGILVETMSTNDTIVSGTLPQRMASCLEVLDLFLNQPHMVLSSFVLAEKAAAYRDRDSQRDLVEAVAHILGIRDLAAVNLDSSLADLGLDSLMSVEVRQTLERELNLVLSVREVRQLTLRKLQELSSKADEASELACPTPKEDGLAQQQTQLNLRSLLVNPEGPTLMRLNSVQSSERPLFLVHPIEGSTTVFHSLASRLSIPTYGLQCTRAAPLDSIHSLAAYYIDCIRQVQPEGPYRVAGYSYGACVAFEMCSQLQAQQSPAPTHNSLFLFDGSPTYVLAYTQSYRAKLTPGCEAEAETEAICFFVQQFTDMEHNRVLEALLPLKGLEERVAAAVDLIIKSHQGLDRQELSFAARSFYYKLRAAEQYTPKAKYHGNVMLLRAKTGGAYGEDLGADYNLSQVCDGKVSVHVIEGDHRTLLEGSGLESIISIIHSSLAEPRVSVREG

Take `CCCCC(CC)C(=O)OCCOCCOCCOC(=O)C(CC)CCCC` (stereo not drawn): the result in experiment [1], in experiment [2], in [3], in [4], in experiment [5] and in experiment [6] was inactive. Besides, the compound was classed as inactive in experiment [7] and in experiment [8].

Take `C[C@]12C=CC(=O)C=C1CC[C@H]1[C@@H]3C[C@@H](O)[C@](O)(C(=O)CO)[C@@]3(C)C[C@H](O)[C@@]12F`: the outcome in experiment [1], in experiment [2], in experiment [3], in [9], in [4] and in [5] was inactive. Moreover, the compound was classed as inactive in [6] and in experiment [8].

For `Nc1ccn([C@@H]2O[C@H](CO)[C@@H](O)[C@@H]2O)c(=O)n1`, the compound was classed as inactive in [1], in experiment [2], in experiment [3], in experiment [9], in experiment [4] and in experiment [10]. Besides, the compound was classed as inactive in experiment [5], in experiment [6] and in experiment [8].

One may read the AC50 as the midpoint of the concentration-response curve, whichever way the signal moves. `c1ccc2c(c1)-c1cccc3c1c-2cc1ccccc13`: the result in [2], in experiment [9] and in experiment [4] was inactive. Besides, the AC50 is 13.7 µM (active) in [3]; 5.32 µM (active) in experiment [10]; 15.1 µM (active) in [5]; 18.4 µM (active) in experiment [6]; 0.851 µM (active) in [7]; 10.6 µM (active) in [8].

`OCc1c[nH]c2ccccc12`: the result in experiment [1] was inactive.

With `CCN(CC)C(=S)SSC(=S)N(CC)CC`, the compound was classed as inactive in experiment [1], in [2], in [3], in experiment [9], in experiment [4] and in experiment [10]. Further, the result in [5], in [6] and in experiment [8] was inactive.

With `CC(=O)c1ccccc1`, the result in [2], in experiment [3], in experiment [9], in [4], in [10] and in [5] was inactive. In addition, the call in experiment [6] and in [8] was inactive.

Regarding `C=CCc1cc(S(=O)(=O)c2ccc(O)c(CC=C)c2)ccc1O`, the half-maximal activity concentration (AC50) in [1] is 0.351 µM (active); in experiment [3], 81.4 µM (active); in [10], 88.2 µM (active); in [5], 71.6 µM (active); in [6] it was 76.9 µM (active). Besides, the compound was called inactive in experiment [2], in experiment [4], in experiment [7] and in experiment [8].

As for `C=CN1CCCC1=O`, the call in experiment [2], in [3], in [9], in [4], in experiment [10] and in experiment [5] was inactive. Moreover, the outcome in experiment [6] and in experiment [8] was inactive. Further, the concentration at half-maximal activity (AC50) in experiment [7] was 50 µM (active).

In the case of `Cc1ncc([C@@H](CCCCCCc2ccc3c(n2)NCCC3)CC(=O)O)cn1`, in experiment [1], the AC50 is 12.5 µM (active). In addition, the result in experiment [2], in experiment [3], in experiment [9], in [4], in [10] and in experiment [5] was inactive. Further, the compound was classed as inactive in experiment [6] and in experiment [8].

In the case of `Cc1nc(-c2ccccn2)ncc1C(=O)Nn1cc(C)c2cc(F)ccc21`, the result in experiment [2], in experiment [3], in [4], in experiment [10] and in [8] was inactive. Besides, the AC50 was 1.49 µM (active) in experiment [9], 50 µM (active) in [5] and 85.2 µM (active) in experiment [6].

Regarding `c1ccc2cc3ccccc3cc2c1`, the outcome in experiment [2], in experiment [3], in experiment [9], in experiment [4], in [10] and in experiment [5] was inactive. For the same compound, the call in experiment [6] and in experiment [8] was inactive.

With `C[C@@H](Oc1ccc(CNC(=O)c2cccnc2Oc2ccc3c(c2)OCO3)c(F)c1)C(=O)O`, the outcome in experiment [1], in [2], in experiment [3], in experiment [9], in [4] and in experiment [5] was inactive. Moreover, the compound was classed as inactive in experiment [6] and in experiment [8].

`CCn1nc(C)c2c1C(=O)NCC(c1ccc(O)cc1)=N2`: the values for the AC50 in [1], in experiment [3] and in [7] were 1.91 µM (active), 17.1 µM (active) and 40 µM (active), respectively. Besides, the result in experiment [2], in [9], in experiment [4], in experiment [5], in experiment [6] and in experiment [8] was inactive.

`COc1cc2c(c(OC)c1OC)-c1ccc(OC)c(=O)cc1[C@@H](NC(C)=O)CC2`: the outcome in [1], in [9] and in [4] was inactive. The AC50 in experiment [2] is 0.0799 µM (active); in experiment [3] it was 0.0575 µM (active); in experiment [5], 0.0772 µM (active); in experiment [6], 0.0477 µM (active); in experiment [8] it was 0.0663 µM (active).

As for `OCCNCCO`, the compound was called inactive in experiment [2], in [9], in experiment [4], in experiment [10], in experiment [6] and in experiment [8]. Besides, the AC50 in experiment [3] is 9.92 µM (active); in experiment [5] it was 50 µM (active).

For the compound `CC[C@H](C)C(=O)O[C@H]1C[C@H](O)C=C2C=C[C@H](C)[C@H](CC[C@@H](O)C[C@@H](O)CC(=O)O)[C@H]21`, the figures for the AC50 in experiment [1], in experiment [3] and in experiment [7] were 0.949 µM (active), 3.08 µM (active) and 9.15 µM (active), respectively. Besides, the result in [2], in experiment [9], in experiment [4], in experiment [10], in experiment [5] and in experiment [6] was inactive. In addition, the call in experiment [8] was inactive.

For the origin of these results see PubChem BioAssay (EPA / NIEHS).
